The nature of assay [1]: LFS_MB_P medulloblastoma growth inhibition, cell-based, chromothripsis tumors, cisplatin or BGB combos (AID 1671449; in the data active = inhibition above about 80%;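 note: cells exposed for 96 hours; 0% = vehicle DMSO and 100% = killing by high DMSO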). The conditions noted are these: LFS_MB_P medulloblastoma cells.
The nature of assay [2]: HDN33 neuroblastoma growth inhibition, cell-based, chromothripsis tumors, cisplatin or BGB combos (AID 1671450; in the data active = inhibition above about 80%;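 note: cells exposed to compound for four days; 0% = vehicle DMSO and 100% = cell killing by high DMSO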). The conditions noted are these: HDN33 neuroblastoma cells, stronger effect = higher value.
Assay [3] in a line: ICB984 medulloblastoma cell growth inhibition, synergistic combos for chromothripsis tumors, cisplatin or BGB combos (AID 1671451).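 Note: cells exposed for 96 hours before readout; 0% = vehicle DMSO and 100% = killing by high DMSO.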 Conditions: ICB984 medulloblastoma cells, drug combinations, stronger effect = higher value.
Assay [4] can be described thus: LFS_MB_1R medulloblastoma cell growth inhibition, synergistic combos for chromothripsis tumors, cisplatin or BGB combos (AID 1671452; in the data active = inhibition above about 80%;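 note: cells exposed for 96 hours before readout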). Conditions: LFS_MB_1R medulloblastoma cells, stronger effect = higher value.
A short description of assay [5]: HTB85 osteosarcoma cell growth inhibition, synergistic combos for chromothripsis tumors, BGB or cisplatin IC20 combos (AID 1671453; in the data active = inhibition above about 80%;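 note: cells exposed for 96 hours before readout; 0% = vehicle DMSO and 100% = high DMSO killing control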). The conditions noted are these: HTB85 osteosarcoma cells, drug combinations, stronger effect = higher value.
Assay [6] can be described thus: CRL2098 osteosarcoma cell growth inhibition, synergistic combos for chromothripsis tumors, BGB or cisplatin IC20 combos (AID 1671454; in the data active = inhibition above about 80%;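 note: cells exposed for 96 h before readout; 0% = vehicle DMSO and 100% = killing by high DMSO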). The conditions noted are these: CRL2098 osteosarcoma cells, drug combinations, stronger effect = higher value.
A short description of assay [7]: MDA-MB-436 breast carcinoma cell growth inhibition, synergistic combos for chromothripsis tumors, BGB or cisplatin combos (AID 1671458).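 Note: cells exposed for 96 hours; 0% = vehicle DMSO and 100% = killing by high DMSO.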 Conditions: MDA-MB-436 breast carcinoma growth inhibition, drug combinations, stronger effect = higher value.
Assay [8] is described as follows: growth inhibition of BT084 medulloblastoma cells, cell-based, ICGC_MB145, cisplatin and BGB IC40 combos (AID 1671461; in the data active = inhibition above about 80%;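 note: cells exposed to drugs for 96 hours; 0% = vehicle DMSO and 100% = high DMSO full killing control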). The conditions noted are these: drug combinations, stronger effect = higher value.
The nature of assay [9]: growth inhibition of RCMB18 medulloblastoma cells, cell-based, cisplatin and BGB IC40 combos (AID 1671462; in the data active = inhibition above about 80%;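 note: cells exposed to compound for four days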). Conditions: stronger effect = higher value.
Assay [10] can be described thus: growth inhibition of CRL1545 osteosarcoma cells, cell-based, cisplatin and BGB IC20 combos (AID 1671464; in the data active = inhibition above about 80%;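 note: cells exposed to compound for 96 hours before readout; 0% = vehicle DMSO and 100% = high DMSO killing control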). The conditions noted are these: stronger effect = higher value.
Assay [11] has as its system Hepatitis C virus NS3 helicase. In words: HCV NS3 helicase inhibitors, primary screen, biochemical, fluorescence polarization, LOPAC1280 library (AID 687035; in the data active = inhibition above about 37%). Conditions: Purified HCV NS3 helicase, Cy5-dT15 ssDNA binding fluorescence polarization; stronger effect = higher value; concentration not given here.
The nature of assay [12]: Cy5 fluorescence quenching or enhancement artefacts, artefact control for HCV NS3 helicase inhibitor project, biochemical, LOPAC1280 (AID 687037). The conditions noted are these: Cy5-DNA-NS3h complex fluorescence interference counterscreen. (In general: A counterscreen serves to expose hits that act by an unwanted route or on another target.)
The nature of assay [13]: phospholipid biosynthesis inhibitors in animal cells, primary screen, cell-based, LOPAC library, screen 4 (AID 1347384). Conditions: phospholipid biosynthesis inhibition screen, at 10 µM.
A short description of assay [14]: inhibitors of Cryptococcus chitosan production, flow cytometry, Cibacron Brilliant Red staining (AID 1347148).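 Note: compound exposure lasted three days at 37 degrees C.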 The conditions noted are these: Cryptococcus neoformans chitosan, stronger effect = lower value; at 10 µM unless noted. On the technique in general: Flow cytometry measures light scatter and fluorescence of single cells or particles in a stream.
Setting [15] is: measured here: combination with BGB IC40, at 0.05 µM.
[16] abbreviates: measured here: with BGB IC20 combination, at 0.5 µM.
The mark [17] stands for this setting: measured here: with cisplatin IC20 combination, at 0.5 µM.
[18] abbreviates: measured here: combination with cisplatin, at 0.5 µM.

Structures are written as SMILES. Active and inactive are the calls of the source. Unless noted, the rule behind the calls is not given here.

As to `O=c1[nH]c(-c2ccc(C(F)(F)F)cc2)nc2c1CSCC2`, the inhibition (as a rule, the relative decrease from the control value, in per cent) in [1] (at 0.5 µM, stronger effect = higher value) was -18.1% (inactive); in [1] (measured here: combination with BGB IC20, at 0.005 µM), 0.844%; in assay [1] (measured here: combination with BGB IC40, at 0.005 µM), 12.4%; in assay [1] (setting [15]) it was -21.3%; in assay [1] (measured here: combination with cisplatin, at 0.5 µM, stronger effect = higher value) it was -36.1%; in assay [1] (measured here: combination with cisplatin, at 5 µM, stronger effect = higher value), -17.2%. Further, the inhibition in [2] (BGB combo, at 5 µM) is 8.65%; in assay [2] (at 0.5 µM), -7.61% (inactive); in assay [2] (cisplatin combo, at 5 µM), 8.16%; in assay [2] (setting [16]), -5.54%; in assay [2] (setting [17]) it was -17.8%; in assay [2] (single agent, at 5 µM), 38.9%. For the same compound, the inhibition in assay [3] (BGB IC20 combo, at 0.005 µM) is -4.67%; in assay [3] (BGB IC40 combo, at 0.005 µM), -45.8%; in assay [3] (BGB IC40 combo, at 0.05 µM) it was -11.7%; in assay [3] (at 0.5 µM), -27.1% (inactive); in assay [3] (cisplatin combo, at 0.05 µM) it was -15.7%; in assay [3] (cisplatin combo, at 0.5 µM) it was -29.5%. The inhibition in assay [3] (cisplatin combo, at 5 µM) was -33.3%; in assay [3] (measured here: 5 uM single agent, at 5 µM) it was -7.99%; in assay [4] (at 0.5 µM), -9.31% (inactive); in assay [4] (setting [15]), -26%; in assay [4] (setting [18]), -13.9%; in assay [4] (measured here: combination with cisplatin, at 5 µM) it was -59%. Also, the inhibition in assay [5] (at 0.5 µM) was -23.5% (inactive); in [5] (measured here: with BGB IC20, at 0.5 µM) it was -23%; in assay [5] (measured here: with BGB IC20, at 5 µM) it was -21.9%; in assay [5] (measured here: with cisplatin IC20, at 0.5 µM), -30.4%; in assay [5] (measured here: with cisplatin IC20, at 5 µM) it was -19.6%; in assay [5] (single agent, at 5 µM), 3.2%. The inhibition in [6] (at 0.5 µM) is -39.2% (inactive); in [6] (measured here: combination with BGB at IC20, at 0.5 µM) it was -20.7%; in [6] (measured here: combination with cisplatin at IC20, at 0.5 µM), -76.4%; in assay [7] (at 0.5 µM) it was -4.6% (inactive); in assay [7] (measured here: BGB combination, at 0.5 µM), -1.61%; in assay [7] (measured here: BGB combination, at 5 µM), -2.42%. In addition, the inhibition was -18.2% in [7] (measured here: cisplatin combination, at 0.5 µM); -5.9% in assay [7] (measured here: cisplatin combination, at 5 µM); -4.59% (inactive) in [8] (at 0.5 µM); -17.6% in assay [8] (cisplatin combination, at 0.5 µM); -12.8% in assay [8] (cisplatin combination, at 5 µM); 7.96% in assay [8] (measured here: BGB IC40 combination 0.05 uM, at 0.05 µM). Besides, the inhibition is -20.3% in [8] (single agent, at 5 µM); -18.1% (inactive) in assay [9] (at 0.5 µM); -47.8% in assay [9] (cisplatin combo, at 5 µM); -24.5% in assay [9] (measured here: BGB IC40 combination, at 0.05 µM); -29.6% in assay [9] (setting [18]); 13.3% in [9] (single agent, at 5 µM). The inhibition in [10] (at 0.5 µM) was -34.9% (inactive); in [10] (setting [16]), -20.3%; in assay [10] (setting [17]) it was -44.5%; in assay [10] (single agent, at 0.05 µM), -54.3%; in [10] (single agent, at 5 µM), -18.2%.

`Nc1ncnc2nc(-c3ccc(N4CCOCC4)nc3)cc(-c3cccc(Br)c3)c12`: the inhibition in [11] is -6% (inactive). Further, in assay [12], the fluorescence ratio (interference) was 0.9 (inactive).

In the case of `CCC(C)N(C)C(=O)c1cc2ccccc2c(-c2ccccc2Cl)n1` (centres undefined), in assay [11], the inhibition was 0% (inactive). The fluorescence ratio (interference) in [12] was 1 (inactive). Further, the compound was classed as inactive in [13].

With `NC(=O)c1ccc2[nH]ccc2c1`, the inhibition in [11] was 0% (inactive). In addition, the fluorescence ratio (interference) in [12] is 1 (inactive). For the same compound, the compound was called inactive in [13].

For `COc1cccc(-c2cc(=O)c3ccccc3o2)c1N`, the inhibition in [11] is -1% (inactive). For the same compound, the fluorescence ratio (interference) in assay [12] is 1 (inactive). For the same compound, the fold fluorescence in [14] is 6.5 [at 187.1 µM] (inactive). The compound was called inactive in assay [13].

For the compound `O=C1Nc2ccc(I)cc2/C1=C/c1cc(Br)c(O)c(Br)c1`, in assay [14], the fold fluorescence was 4.68 [at 96 µM] (inactive).

In the case of `Oc1ccc2ccccc2c1SSc1c(O)ccc2ccccc12`, in assay [11], the inhibition was 3% (inactive). Besides, the fluorescence ratio (interference) in assay [12] is 1 (inactive). Further, the compound was called inactive in assay [13].

Turning to `O=Nc1c(-c2c(O)[nH]c3cc(Br)ccc23)[nH]c2ccccc12`, the inhibition in assay [11] is 2% (inactive). Further, the fluorescence ratio (interference) in assay [12] is 0.9 (inactive). Moreover, in assay [13], the outcome was active.

`CCOC(=O)C1=C(N)Oc2ccc(Br)cc2C1C(C#N)C(=O)OCC` (centres undefined): in assay [14], the fold fluorescence is 6.68 [at 122.2 µM] (inactive).

In the case of `O=C(O)CCc1ccc(NCc2cccc(Oc3ccccc3)c2)cc1`, the inhibition in assay [11] was 0% (inactive). In addition, the fluorescence ratio (interference) in [12] was 1 (inactive). Besides, the compound was classed as inactive in assay [13].

In the case of `O=C1NC(=O)C(c2ccccc2[N+](=O)[O-])=C1Nc1ccc(O)c(Cl)c1`, the inhibition in assay [11] is -2% (inactive). Further, the fluorescence ratio (interference) in [12] is 1 (inactive). Moreover, in [14], the fold fluorescence was 5.23 [at 139 µM] (inactive). In addition, the outcome in [13] was inactive.

For the compound `N#CC(=C(/N)Sc1ccccc1N)/C(C#N)=C(\N)Sc1ccccc1N`, in [14], the fold fluorescence was 5.14 [at 131.4 µM] (inactive).

On to `Clc1ccc(-c2nc3sccn3c2/C=N/OCc2ccc(Cl)c(Cl)c2)cc1`, for which the fold fluorescence in assay [14] was 3.64 [at 114.5 µM] (inactive).

With `O=C1c2ccccc2-c2n[nH]c3cccc1c23`, in assay [11], the inhibition is 1% (inactive). Also, the fluorescence ratio (interference) in [12] was 1 (inactive). The fold fluorescence in assay [14] was 20.5 [at 227 µM] (inactive). Moreover, in [13], the outcome was inactive.

As for `COc1cc2c(cc1O)CC[C@@H]1[C@@H]2CC[C@]2(C)[C@@H](O)CC[C@@H]12`, the inhibition in assay [11] was -1% (inactive). In assay [12], the fluorescence ratio (interference) is 1 (inactive). Besides, the outcome in [13] was inactive.

Regarding `Cc1ccc(NC(=O)c2cccc(N(C)C)c2)cc1NC(=O)c1ccc(O)cc1`, in [14], the fold fluorescence was 3.78 [at 128.4 µM] (inactive).

For `Cc1ccc(S(=O)(=O)/C=C/C#N)cc1`, the inhibition in [11] is 0% (inactive). Also, the fluorescence ratio (interference) in [12] is 1 (inactive). For the same compound, the fold fluorescence in [14] was 8.49 [at 241.3 µM] (inactive). Further, the compound was called inactive in assay [13].

`Cc1cccc(C#Cc2ccccc2)n1`: the inhibition in [11] was -1% (inactive). Also, the fluorescence ratio (interference) in [12] was 1 (inactive). For the same compound, the outcome in assay [13] was inactive.

On to `C=CCc1cccc(/C=N/NC(=O)CN2CCN(Cc3ccccc3)CC2)c1O`, for which the compound was classed as inactive in [13].

On to `CCCC[C@@H](C=O)NC(=O)[C@H](CC(C)C)NC(=O)OCc1ccccc1`, for which the fold fluorescence in assay [14] was 5.15 [at 137.9 µM] (inactive).

The values are drawn from PubChem BioAssay.
